High-throughput results as filed in PubChem.
TRHR enhancer-1 = qHTS for Small Molecule Agonists and Allosteric Enhancers of Human TRH Receptor: Primary Screen for Enhancers. TRHR cells, fluo-8 calcium fluorescence, EC20 TRH enhancement. enhancement, % at 2 µM. 360,000 tested, 0.66% active. AID 493056, 2011; in the data active = enhancement above about 30%
Target sequence (P34981 whole entry, looked up): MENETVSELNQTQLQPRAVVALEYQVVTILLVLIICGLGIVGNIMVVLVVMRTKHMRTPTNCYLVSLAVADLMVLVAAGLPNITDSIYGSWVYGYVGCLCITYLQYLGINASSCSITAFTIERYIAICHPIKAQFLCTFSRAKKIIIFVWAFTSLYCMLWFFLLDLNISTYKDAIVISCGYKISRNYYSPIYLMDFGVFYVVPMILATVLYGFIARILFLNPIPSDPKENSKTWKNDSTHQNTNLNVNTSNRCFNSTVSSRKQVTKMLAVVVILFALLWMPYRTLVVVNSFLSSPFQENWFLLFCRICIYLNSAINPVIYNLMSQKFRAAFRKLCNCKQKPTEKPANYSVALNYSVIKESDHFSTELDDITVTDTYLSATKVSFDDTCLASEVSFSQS
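TRHR-expressing cells loaded with fluo-8 calcium dye were read kinetically (ex 480/em 530) during compound addition, then stimulated with an EC20 of TRH (10 nM final). Enhancement of the Gq-mediated intracellular calcium response was scored.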
TRHR agonist-1 = qHTS for Small Molecule Agonists and Allosteric Enhancers of Human TRH Receptor: Primary Screen for Agonists; TRHR cells, calcium flux fluo-8, FDSS agonist mode; activation, % at 2 µM; 360,000 tested, 0.18% active; Thyrotropin-releasing hormone receptor (Homo sapiens), P34981; in the data active = activation above about 30%
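TRHR-expressing cells, plated overnight in medium with 10% serum, were loaded with fluo-8 calcium dye at room temperature. After a 10 s baseline, library compound was pin-added and calcium release was recorded kinetically (ex 480/em 530) as agonist response.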
D1 antagonist = Antagonist of Human D 1 Dopamine Receptor: qHTS | D(1A) dopamine receptor (Homo sapiens), P21728 | HEK293 TREx D1 cells, calcium flux, dopamine EC80; active compounds read low | activity change, negative = inhibition, % at 10 µM | 360,000 tested, 3.2% active; in the data active = activity change below about -30%
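Inducible Hek293 Trex D1 cells (tetracycline, overnight, 30 C). Calcium dye 30–90 min RT. Antagonist mode: EC80 dopamine added after 180 s compound read.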
D1 PAM = Potentiators of Human D1 Dopamine Receptor: qHTS. D(1A) dopamine receptor (Homo sapiens), P21728. HEK293 TREx D1 cells, calcium flux, dopamine EC20 potentiation. potentiation, % at 10 µM. 360,000 tested, 0.036% active. AID 504651, 2011; in the data active = potentiation above about 30%
D1 ag = Allosteric Agonists of the Human D1 Dopamine Receptor: qHTS | D(1A) dopamine receptor (Homo sapiens), P21728 | HEK293 T-REx D1 cells, calcium flux, agonist mode | activation, % at 2 µM | 360,000 tested, 1% active; in the data active = activation above about 30%
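Tetracycline-induced HEK293 TREx D1 cells, force-coupled to calcium signalling, were dye-loaded with a no-wash calcium kit. Compound was pin-added after a 10 s baseline. Fluorescence was read kinetically at 1 cycle/s for 180 s, with calcium rises flagged as agonism.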
TRHR enhancer-2 = qHTS for Small Molecule Agonists and Allosteric Enhancers of Human TRH Receptor: Confirmation Screen for Enhancers; shares compounds with TRHR enhancer-1; TRH receptor cell assay, enhancer confirmation qHTS; activity change, negative = inhibition, % at 46.1 µM; 970 tested, under 10 active;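 note: compound effect scored on response to added TRH at EC20 of 10 nM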
TRHR agonist-2 = qHTS for Small Molecule Agonists and Allosteric Enhancers of Human TRH Receptor: Confirmation Screen for Agonists. shares compounds with TRHR enhancer-1. TRHR-expressing cells, agonist activation read-out. Potency, µM (series often up to 46.1 µM), actives largely listed as activators. 970 tested, 8% active. AID 493078, 2011; note: nearly all actives have a fitted effect of over 75% in size
Of the large screens only hits and unclear results are named; the others gave an inactive call (follow-up assays come after a bar, where shown). An excerpt weighted towards active compounds, which were near 4.7% of everything screened. Unless noted, calls come from the whole dose curve; as a rule, active = well fitted curve in the direction sought with a large enough effect; inconclusive = small, poorly fitted or top-dose-only effect, or another doubt; inactive = no such curve, though single readings can be large; an effect the other way counts as inactive or inconclusive.

CC(C)(C)P(=O)(NCc1ccccc1)c1ccccc1 (stereo not given)	none
COc1ccc2c(c1)/C(=C/c1cnc[nH]1)C(=O)N2	D1 antagonist -34
C[n+]1c(-c2ccccc2)c2cc(N)ccc2c2ccc(N)cc21	none
Clc1ccc2c(c1)C(c1ccccc1Cl)=NCc1nnc(N3CCN(CCOc4ccccc4)CC3)n1-2	D1 ag 39
O=[N+]([O-])c1cccc(CN2CCN(Cc3ccc(Br)cc3)CC2)c1	none
O=C1Nc2ccccc2/C1=C/c1cnc[nH]1	none
O=[N+]([O-])c1ccc(N2CCCCCC2)c2nonc12	TRHR agonist-1 142, D1 ag 526
NNC(=O)c1ccc(O)cc1	TRHR enhancer-1 47 | TRHR enhancer-2 inactive | TRHR agonist-2 inactive
c1cc(C2N3CCCN2CC3)ccn1 (stereo not given)	D1 antagonist -44
Cc1c(C=O)c2ccccc2n1Cc1ccccc1	none
CCc1ccccc1NC(=O)c1cccn(Cc2ccccc2F)c1=O	none
O=c1c2ccccc2nc(/C=C\c2cccc(Br)c2)n1-c1ccc(O)cc1	none
CCNc1cc(N2CCNCC2)ccc1[N+](=O)[O-]	none
Nc1c(C(=O)OCc2ccccc2)c2nc3ccccc3nc2n1Cc1cccs1	D1 antagonist -30
CC/C(=C\C=C\[C@@H]1C=C[C@@H]2CCC[C@H]2[C@@H]1C(=O)c1ccc[nH]1)[C@@H]1O[C@@H]([C@@H](C)C(=O)O)CC[C@@H]1C	D1 antagonist -60
CCC(C)OC(=O)c1c(N)n(Cc2cccs2)c2nc3ccccc3nc12 (stereo not given)	none
CCCCn1c(=O)c(C(=O)Nc2ccsc2C(=O)OC)c(O)c2ccccc21	none
CC(C)CNP(=S)(c1ccccc1)C(C)(C)C (stereo not given)	TRHR enhancer-1 43 | TRHR enhancer-2 inactive | TRHR agonist-2 inactive
Nc1ccc2ccc3cccc[n+]3c2c1	TRHR agonist-1 65, D1 ag 131
CCCC1=Nc2cc(C(=O)NC3CCC(C)CC3)ccc2Sc2ccccc21 (stereo not given)	none
Cc1ccc(CN2C3CCCC2CC(NC(=S)NCc2ccccc2)C3)cc1 (stereo not given)	D1 antagonist -75, D1 ag 34
CC(C)c1ccc(OCC(=O)N2CCN(CCc3ccncc3)CC2)cc1	none
O=C1CC(c2ccc(C(F)(F)F)cc2)c2c(c3ccccc3oc2=O)O1 (stereo not given)	none
NCCc1c[nH]c2ccc(F)cc12	D1 antagonist -30
O=[N+]([O-])c1ccc(NCc2ccccc2)c2nonc12	TRHR agonist-1 215, D1 antagonist -59, D1 ag 593
Cc1cc(C)cc(-n2c(O)c(C=Nc3ccc(N4CCOCC4)cc3)c(=O)[nH]c2=S)c1	D1 ag 35
COc1ccc(/C=C/c2nc3ccccc3c(=O)n2-c2ccc(C)cc2)cc1O	none
O=[N+]([O-])c1ccc(NCc2ccc(Cl)cc2)c2ccncc12	none
COc1cc(C)cc(CN2CC=C(c3ccccc3)CC2)c1O	none
NCCc1c[nH]c2ccc(C(N)=O)cc12	none
N=C1SCC(=O)N1Cc1ccccc1	D1 antagonist -31
CCOc1ccccc1NC(=O)c1cccn(Cc2ccccc2C)c1=O	none
O=Cc1c(C(=O)O)n(Cc2ccc(Cl)cc2)c2ccccc12	D1 ag 54
CCCN1C2CCCC1CC(NC(C)=O)C2 (stereo not given)	none
